Unmarked numbers belong to inactive results. Activity calls are given as the source filed them. Unless noted, no stated cut-off is given here; in the data, active means inhibition above about 28%; inactive means the rest.
Key:
[1] = StAR promoter reporter inhibitors, counter-screen for LRH-1 inverse agonist project, cell-based, luminescence, high throughput (AID 651611); settings: StAR promoter luciferase reporter counterscreen, at 3.6 µM, active compounds read high
[2] = target: Nuclear receptor subfamily 5 group A member 2 (Homo sapiens) (UniProt O00482); assay: LRH-1 (NR5A2) inverse agonists, retest, confirmation, cell-based, luminescence (AID 651613; in the data active means inhibition above about 42%;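 further: HEK293T cells co-transfected with LRH-1 and StAR promoter luciferase reporter; 0% = vehicle wells and 100% = parental cells lacking receptor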); settings: cell-based LRH-1 luciferase reporter, inverse agonism; at 3.6 µM; active compounds read high
Chain of Nuclear receptor subfamily 5 group A member 2 (Homo sapiens) (O00482 whole entry, looked up): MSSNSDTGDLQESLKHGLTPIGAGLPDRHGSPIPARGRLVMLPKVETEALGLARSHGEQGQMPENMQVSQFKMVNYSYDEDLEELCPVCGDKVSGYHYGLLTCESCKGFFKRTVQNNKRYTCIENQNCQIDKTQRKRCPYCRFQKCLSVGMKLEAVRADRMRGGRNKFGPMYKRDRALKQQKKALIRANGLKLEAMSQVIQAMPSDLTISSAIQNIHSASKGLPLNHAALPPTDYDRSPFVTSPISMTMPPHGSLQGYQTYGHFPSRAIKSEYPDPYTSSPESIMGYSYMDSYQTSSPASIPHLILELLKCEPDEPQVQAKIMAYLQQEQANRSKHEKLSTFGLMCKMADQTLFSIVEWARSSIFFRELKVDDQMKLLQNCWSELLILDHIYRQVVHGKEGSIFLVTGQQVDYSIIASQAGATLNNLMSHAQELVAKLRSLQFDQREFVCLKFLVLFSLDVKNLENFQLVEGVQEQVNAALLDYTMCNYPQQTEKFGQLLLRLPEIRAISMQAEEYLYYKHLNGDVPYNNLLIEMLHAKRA

[3] = target: Steroidogenic factor 1 (Homo sapiens) (UniProt Q13285); assay: SF1 (NR5A1) inverse agonists, counter-screen for LRH-1 inverse agonist project, cell-based, luminescence, high throughput (AID 651614; in the data active means inhibition above about 44%;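 further: cells cotransfected with StAR promoter reporter and SF1 expression vector; 0% = vehicle on cells with receptor and 100% = vehicle on cells lacking receptor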); settings: cell-based SF1 luciferase reporter, at 3.6 µM, active compounds read high
Chain of Steroidogenic factor 1 (Homo sapiens) (Q13285 whole entry, looked up, the tested form may be a part): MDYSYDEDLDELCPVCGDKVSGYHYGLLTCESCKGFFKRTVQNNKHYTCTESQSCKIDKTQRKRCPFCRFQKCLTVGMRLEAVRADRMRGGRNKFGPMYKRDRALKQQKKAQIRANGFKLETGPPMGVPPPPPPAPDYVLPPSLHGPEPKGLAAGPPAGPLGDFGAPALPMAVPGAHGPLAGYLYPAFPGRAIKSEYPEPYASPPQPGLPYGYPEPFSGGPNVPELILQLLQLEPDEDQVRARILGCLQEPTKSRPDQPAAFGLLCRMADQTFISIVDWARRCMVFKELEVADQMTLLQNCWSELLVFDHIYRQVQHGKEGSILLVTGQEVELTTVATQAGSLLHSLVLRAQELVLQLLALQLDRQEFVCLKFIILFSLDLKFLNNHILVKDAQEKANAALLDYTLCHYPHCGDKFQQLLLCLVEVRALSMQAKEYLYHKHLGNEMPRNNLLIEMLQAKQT

[4] = VP16 transactivation reporter inhibitors, counter-screen for LRH-1 inverse agonist project, cell-based, luminescence, high throughput (AID 651615; in the data active means inhibition above about 33%); settings: Gal4-VP16 luciferase reporter cells, at 3.6 µM, active compounds read high

Row | SMILES | inhibition [1] | inhibition [2] | inhibition [3] | inhibition [4]
1 | O=[N+]([O-])c1ccc(COc2cccc(CNc3ccc(Br)cc3)c2)cc1 | 3.67% | 48.8% (active) | 37.4% | -6.59%
2 | O=C(COC(=O)CCN1C(=O)C2CC=CCC2C1=O)NCCc1ccc(F)cc1 (stereo unspecified) | 7.75% | 63.2% (active) | 55% (active) | -1.34%
3 | Cc1cc2ncn(/N=C/c3ccc([N+](=O)[O-])s3)c2cc1C | 12.7% | 60% (active) | 58.6% (active) | -1.24%
4 | Cc1ccc(NC(=O)c2ccc([N+](=O)[O-])o2)cc1S(=O)(=O)N1CCOCC1 | 17.7% | 58.5% (active) | 58.8% (active) | -4.03%
5 | Cc1ccc(NC(=O)[C@H](Cc2c[nH]c3ccccc23)NC(=O)[C@@H]2Cc3ccccc3CN2)c(C)c1 | 78.4% (active) | 3.94% | 71.4% (active) | 77.5% (active)
6 | COc1cccc(/C=N/Nc2nc(Nc3ccccc3)nc(-n3nc(C)cc3C)n2)c1O | 40.7% (active) | -7.01% | 0.2% | -6.05%
7 | COc1ccc(N2CCN(C(=O)c3ccc(CNS(=O)(=O)c4cccc(OC)c4)cc3)CC2)cc1 | 9.25% | 27.8% | 29.5% | 6.88%
8 | Cc1nn(CC(=O)Nc2ccc3c(c2)OCCO3)c(C)c1[N+](=O)[O-] | 11.2% | 62.3% (active) | 51.6% (active) | 10.4%
9 | CN(Cc1cccs1)c1nc(-c2cccnc2)nc2ccccc12 | 9.82% | 54.4% (active) | 43% (active) | 5.14%
10 | Cc1no[n+]([O-])c1COc1ccc(/C=N/n2nnnc2N)cc1 | -1.3% | 51.9% (active) | 48.4% (active) | 0.06%
11 | CCCc1cc(=O)oc2cc(OCC(=O)NCCc3ccc(S(N)(=O)=O)cc3)ccc12 | 9.29% | 50.9% (active) | 51.1% (active) | 4.44%
12 | Cc1ccn2c(=O)nc(SCC(=O)Nc3ccc4c(c3)OCCO4)nc2c1 | -9.07% | 49.3% (active) | 51% (active) | -15.9%
13 | COc1cccc(C(C)(O)c2nc(-c3ccc(S(C)(=O)=O)cc3)cs2)c1 (stereo unspecified) | 7.7% | 58.2% (active) | 62.1% (active) | 24%
14 | O=C(N/N=C/c1ccc([N+](=O)[O-])s1)c1ccccc1Br | 40.1% (active) | 57.5% (active) | 65.3% (active) | 14%
15 | O=C(Nc1ccccc1C(=O)NC1CC1)c1ccc([N+](=O)[O-])o1 | 22.3% | 62.9% (active) | 65.1% (active) | -5.35%
16 | CCN(CC)S(=O)(=O)c1ccc(N2CCCC2)c(NC(=O)c2ccc([N+](=O)[O-])o2)c1 | 19.4% | 55.4% (active) | 56.6% (active) | 10.5%
17 | COc1cc2c(cc1OC)CN(C(=O)Cn1ccccc1=O)CC2 | 16.3% | 56.6% (active) | 57.1% (active) | 6.2%
18 | COc1ccc(NC(=O)COC(=O)c2c(-c3ccccc3)noc2C)cc1 | 15.3% | 63% (active) | 66.1% (active) | -5.04%
19 | CCOc1ccc(NC(=O)COC(=O)C2COc3ccccc3O2)cc1 (stereo unspecified) | -6.6% | 35.4% | 28.8% | 3.94%
20 | COc1ccc(N2CCN(C(=O)CSc3nc4ccccc4c(=O)[nH]3)CC2)cc1 | 12.5% | 46.8% (active) | 27.8% | -12.9%
21 | O=C(O)c1c[nH]c2c([N+](=O)[O-])cccc2c1=O | 10.4% | 35.2% | 29.6% | 5.89%
22 | Cc1nn(C)c(C)c1CN(Cc1nc(CCC(C)C)no1)C(C)C | 20.7% | 59.6% (active) | 54.2% (active) | 52.8% (active)
23 | CCOc1ccc(NC(=O)CSc2nnc(CNC(=O)c3cccs3)o2)cc1 | 20% | 60.3% (active) | 59.6% (active) | -0.65%
24 | CCCc1nc2cc(C)c(Br)c(C)n2c1Cc1ccc(OC)cc1C | 15.2% | 48.3% (active) | 45.3% (active) | 5.35%

Source: PubChem BioAssay
